Reference: PubChem BioAssay AID602295 (Broad Institute, 2012)

These compounds were tested against Mitogen-activated protein kinase 3 (Homo sapiens) (UniProt P27361) (assay: ERK1 kinase inhibitors, dose response, selectivity assay for Dyrk1A inhibitor NFAT project, biochemical, ADP-Glo luminescence, cherry pick, set 2 (AID 602295)). Details: 120 min; series mostly up to 10 µM; activity change, negative = inhibition: at the top concentration;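 active = every separate test run called active, meaning the signal drops and a potency is fitted within twice the top valid dose; inconclusive = runs disagree, poor fit, or flat partial inhibition; inactive = all runs inactive, flat, opposite direction or too weak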.
Sequence of Mitogen-activated protein kinase 3 (Homo sapiens) (P27361 whole entry, looked up): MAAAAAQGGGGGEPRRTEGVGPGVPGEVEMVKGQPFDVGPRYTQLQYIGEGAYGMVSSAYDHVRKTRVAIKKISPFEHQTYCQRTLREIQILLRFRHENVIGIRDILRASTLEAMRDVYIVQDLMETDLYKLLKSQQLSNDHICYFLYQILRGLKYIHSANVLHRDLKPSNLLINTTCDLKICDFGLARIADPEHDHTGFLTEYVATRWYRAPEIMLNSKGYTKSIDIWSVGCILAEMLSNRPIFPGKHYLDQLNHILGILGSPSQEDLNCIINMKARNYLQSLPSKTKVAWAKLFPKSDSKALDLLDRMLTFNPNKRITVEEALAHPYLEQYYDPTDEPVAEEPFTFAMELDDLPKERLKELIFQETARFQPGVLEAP

Activity change, negative = inhibition, inactive:
Clc1ccc(CNc2ncncc2-c2ccc3c(c2)OCO3)cc1 20.6%, CN(C)S(=O)(=O)c1ccc(NC(=O)c2cc3ccccc3o2)cc1 22.8%, c1cncc(CNc2nccc(-c3ccc4cn[nH]c4c3)n2)c1 1.75%, Cc1csc(CN(C)c2ncnc3ccc(-c4ccc5c(c4)OCO5)cc23)n1 -18.1%, O=C(NCc1ccco1)c1sc2ccccc2c1Cl 10.5%, Brc1cc(Br)cc(CNc2nccc(-c3ccc4c(c3)OCO4)n2)c1 9.15%, c1cncc(CNc2ccnc(-c3ccc4cn[nH]c4c3)n2)c1 23.2%, COCCNC(=O)c1ccc2c(c1)nc(C)n2-c1cccc(F)c1 18.5%, COc1ccc2c(c1)CCc1c-2n[nH]c1C(=O)O 10.8%, O=C(O)COc1ccc(/C=C/c2nc3ccc([N+](=O)[O-])cc3s2)cc1 -12.7%, N#CCSc1nc(Nc2ccc3c(c2)OCO3)c2ccccc2n1 -21.8%, Cc1nc(NC(=O)c2ccccc2)sc1-c1csc(NCc2ccco2)n1 -17.2%, Fc1c(-c2ccc3ncnc(NCc4cccs4)c3c2)ccc2c1OCO2 15.5%, N#Cc1c(C(F)(F)F)cc(-c2cccc(Cl)c2)[nH]c1=O -9.95%, Cc1nc(N)sc1-c1csc(Nc2ccccc2)n1 -26.4%, CCN1CCN(Cc2ccc(NC(=O)c3ccc(C)c(/C=C/c4cnc(Nc5cc(N6CCNCC6)nc(C)n5)cn4)c3)cc2C(F)(F)F)CC1 15%, Cc1ccsc1CNc1ncnc2ccc(-c3ccc4c(c3)OCO4)cc12 1.53%, CCCNc1ncnc2ccc(-c3ccc4c(c3)OCO4)cc12 1.11%, NC(=O)c1c(NC(=O)c2ccc(N3C(=O)CCC3=O)cc2)sc2c1CCCC2 -13%, CN(Cc1nccs1)c1ncnc2ccc(-c3ccc4c(c3)OCO4)cc12 13.9%, COc1cccc(-c2sc3ccccc3c2-c2ccc(OCCN3CCCC3)cc2)c1 21.3%, Clc1ccc(CNc2nccc(-c3ccc4[nH]ncc4c3)n2)cc1Cl 6.86%, O=C(Nc1nc2ccc(Cl)cc2s1)C1CCCO1 (configuration not stated) -21.8%, COc1ccc(-c2cc(NCCc3ccncc3)n3ncnc3n2)cc1 -2.17%, Clc1ccccc1-c1ccc2ncnc(NCc3ccc4c(c3)OCO4)c2c1 0.907%, Cc1ccc(CNc2ncnc3ccc(-c4ccc5c(c4)OCO5)cc23)o1 12.1%, Cc1nc(CNc2ncnc3ccc(-c4ccoc4)cc23)cs1 30.8%, Cc1nc(CNc2ncnc3ccc(-c4ccc5c(c4)OCO5)cc23)cs1 25.5%, COc1cc(C(=O)Nc2cccc(-c3nncn3C)c2)cc(OC)c1OC -9.92%, Brc1ccc(CNc2nccc(-c3ccc4c(c3)OCO4)n2)cc1Br 23.2%, CN(C)c1ccc(-c2nccc(NCc3cccs3)n2)cc1 -15.6%, Cc1noc(NS(=O)(=O)c2ccc(NC(=O)c3oc4ccc(F)cc4c3C)cc2)c1C 9.38%
